# Bioassay records: PubChem BioAssay, several laboratories
# Only some compounds are listed: those with a hit (about 27% of all), similar ones and a draw of the others.
# CYP2C19 inh = inhibitors of human CYP2C19; P33261; CYP2C19 Supersomes, luciferin-H EGE luminescence, 30 min; inhibition, % at 5 µM; hit rate 21% among 96,000; AID 778;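 active = CYP2C19 inhibition above a set limit at 5 µM in the primary screen, cut at about 50% in these data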;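 note: plate controls were negative control wells for no effect and 2.5 mM tranylcypromine positive control for full effect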
# CYP2C9 inhib = human CYP2C9 inhibition; CYP2C9 Supersomes, luciferin-H conversion, luminescence; inhibition, % at 5 µM; hit rate 20% among 96,000; AID 777;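 active = blocking of liver enzyme CYP2C9 beyond about 50% at 5 µM, limit read from the data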
# Cav3 T inh = blocks human Cav3.2 T-type calcium channel. B-score at 10 µM. AID 449739. O95180. Cav3.2-expressing cells, Fluo-4 calcium fluorescence FDSS; hits give low values. hit rate 4% among 100,000;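 active = single-dose well whose peak fluorescence ratio is a statistical outlier from its plate by either plate-standardised score or position-corrected B-score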
# CYP2C9 act = increases human cytochrome P450 2C9 activity; hit rate 1.4% among 96,000; activation factor at 5 µM; AID 1024; P11712; recombinant CYP2C9, luciferin-H conversion, luminescence; hits give high values; factor 1 = untreated enzyme, 0 = blocked;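 active = activation factor of 2 or more for CYP2C9 at a 5 µM dose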;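 note: 0 = sulfaphenazole-blocked wells and 1 = vehicle-only wells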
# CYP2C19 act = cytochrome P450 2C19 (human) activation | P33261 | recombinant CYP2C19, luciferin-H EGE luminescence; hits give high values; 0 = fully inhibited enzyme, 1 = untreated enzyme | activation factor at 5 µM | 96,000 tested, under 10 active | AID 1025;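 active = activation factor of at least 2 at 5 µM in the primary screen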;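 note: 0 = wells with 2.5 mM tranylcypromine and 1 = vehicle-only wells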
# Starred values were filed as active, the others as inactive; · = no result given; ! = not confirmed by another sample.
SMILES,CYP2C19 inh,CYP2C9 inhib,Cav3 T inh,CYP2C9 act,CYP2C19 act
CS(=O)(=O)N(CC(=O)NC1CCCC1)Cc1ccc(Cl)cc1,58*,26,0.26,0.7,0.4
Cc1cccc(NC(=S)NNC(=O)c2csc3c2CCCC3)c1,30,-13,-3.5*,1.1,0.7
CC(=O)c1c(N2CCOCC2)nc(=S)n(-c2ccc([N+](=O)[O-])cc2)c1C,6,19,·,0.8,0.9
CC(C)NC(=O)CSCc1ccccc1Cl,66*,17,0.8,0.8,0.3
CC(C)OC(=O)CC12CN(C)CC(CC(=O)OC(C)C)(CN(C)C1)C2=O,-16,-10,-0.25,1.1,1.2
CCn1c(=N)c(C(=O)OC)cc2c(=O)n3ccccc3nc21,63*,-18,·,1.2,0.4
O=c1c2ccccc2nc2n1CCS2,-1,5,0.49,0.9,1
Cc1ccc(-c2nnc(SCC(=O)Nc3nc4c(s3)CCCC4)n2C)cc1,7,35,0.77,0.7,0.9
CCOC(=O)c1cc2c(C(F)(F)F)cc(-c3ccccc3)nc2o1,7,25,-0.015,0.7,0.9
COc1ccc(S(=O)(=O)N(CCc2ccccc2)CC(=O)O)cc1,53*,65*,0.51,0.4,0.5
CCOC(=O)c1cc2occc2n1Cc1c(F)cccc1Cl,-16,-5,0.098,1,1.2
Cn1c(Cn2nnc(-c3ccccc3)n2)nnc1SCc1ccccc1Cl,-10,64*,-2.5,0.4,1.1
O=S(=O)(N/N=C\c1c(F)cccc1Cl)c1ccc(Cl)cc1,81*,64*,·,0.4,0.2
CN(C)C1NC(=O)c2cc(-c3ccccc3)sc2N1 (stereo not given),46,28,-0.43,0.7,0.5
Cn1ncc2c(=O)n(CC(=O)NC34CC5CC(CC(C5)C3)C4)cnc21,-6,-21,0.31,1.2,1.1
CC(C)CCOc1ccc(Cl)cc1CN1CCOCC1,56*,35,·,0.7,0.4
CCn1cc(C(=O)NCCCN2CCC(C)CC2)c(=O)c2cc(S(=O)(=O)N3CCCC3)ccc21,-5,14,0.67,0.9,1
CCOC(=O)C1CCN(C(=O)CCc2ccccc2)CC1,71*,46,-0.45,0.5,0.3
CCOC(=O)c1[nH]c(C)c(C(=O)N2CCN(c3cccc(Cl)c3)CC2)c1C,68*,88*,-1.2,0.1,0.3
COc1cccc(SCc2noc(C(=O)NCC3CC3)c2C(=O)NCC2CC2)c1,·,·,-0.77,·,·
COc1ccc(-c2cc(C3CCN(c4ccc(C(C)=O)cc4[N+](=O)[O-])CC3)[nH]n2)cc1,84*,65*,-1.5,0.3,0.2
COc1ccc(OC)c(C2C3=C(N=C4SCC(=O)N42)c2ccccc2CC3)c1 (stereo not given),44,47,-1.3,0.5,0.6
C=CCOn1c(=O)c(-c2cccs2)[n+]([O-])c2ccccc21,57*,68*,-2.7,0.3,0.4
Cc1cc(C)n(-c2nc3ccccc3nc2N2CCCCCC2)n1,75*,16,-2.1,0.8,0.2
Cc1nn(Cc2cccc(F)c2)c(C)c1NC(=O)c1c([N+](=O)[O-])c(C)nn1C,76*,62*,0.098,0.4,0.2
SMILES,CYP2C19 inh,CYP2C9 inhib,Cav3 T inh,CYP2C9 act,CYP2C19 act
O=C(COC(=O)c1ccc[nH]c1=O)NC1CCCC1,2,1,-1.2,1,1
Cc1ccccc1-n1c(SCC(=O)c2cc(C)n(C)c2C)nnc1-c1cccnc1,67*,62*,1.4,0.4,0.3
Cc1ccc(S(=O)(=O)C2(C(=O)Nc3cccc(F)c3)CC2)cc1,95*,39,0.29,0.6,0
C=CCc1cc(C(=O)N2CCCCC2)ccc1O,89*,34,·,0.7,0.1
COc1ccccc1CNC(=O)CN(c1ccc(C)cc1)S(=O)(=O)c1c(C)n[nH]c1C,67*,67*,-1.8,0.3,0.3
Cc1ccc(CSc2nnc(-c3cccs3)n2C)cc1,·,·,0.21,·,·
CCC(C)(C)n1nnnc1C(C(C)C)N1CCSCC1 (stereo not given),41,20,-0.92,0.8,0.6
Cn1c(=O)oc2cc(S(=O)(=O)NCc3ccncc3)ccc21,98*,81*,0.31,0.2,0
O=C(CSc1nnc(Cn2nnc3ccccc32)o1)N(Cc1ccc(Cl)cc1)c1ccccc1,12,42,-6*,0.6,0.9
O=c1[nH]cnc2c1C(c1ccccc1[N+](=O)[O-])c1c(nc[nH]c1=O)O2,-15,13,1.1,0.9,1.1
O=C(NCc1cccnc1)C1CC(=O)N(C2CCCCC2)C1 (stereo not given),-4,-7,0.25,1.1,1
O=C(COC(=O)c1ccccn1)Nc1cccc(Cl)c1Cl,84*,22,·,0.8,0.2
Cc1ccccc1C(=O)NC1CCN(CC(=O)Nc2nccs2)CC1,-11,-10,0.4,1.1,1.1
Cc1sc2nc(CSc3nc4ccccc4c(=O)n3CCCN3CCOCC3)[nH]c(=O)c2c1C,71*,70*,-0.97,0.3,0.3
Cc1cccc(-c2nc(CSCC(=O)N3CCN(Cc4ccc5c(c4)OCO5)CC3)c(C)o2)c1,70*,16,·,0.8,0.3
CCOC(=O)CSc1nc(-c2ccc(OC)cc2)ns1,13,-4,-0.0088,1,0.9
COc1ccc(Nc2nc(Nc3ccc(OC)cc3)nc(-n3[nH]c(=O)c(C)c3C)n2)cc1,11,18,·,0.8,0.9
CCN(c1cccc(C)c1)S(=O)(=O)c1ccc2[nH]c(=O)c(=O)[nH]c2c1,32,69*,-0.27,0.3,0.7
CC(=O)N(/N=C1\Sc2ccccc2C1=O)c1ccccc1,50*,63*,-0.035,0.4,0.5
O=C1CCCC2=C1C(Cc1ccccc1)C1=C(CCCC1=O)O2,82*,23,1.4,0.8,0.2
CCOC(=O)N1CCN(S(=O)(=O)c2ccc3[nH]c(=O)sc3c2)CC1,20,-21,1.9,1.2,0.8
COC(=O)c1ccc(N2CCC(c3cc(-c4ccc(OC)cc4)n[nH]3)CC2)c([N+](=O)[O-])c1,48,49,-0.49,0.5,0.5
C=CCNC(=O)NC(=O)COC(=O)/C(C#N)=C/c1cc(C)n(CCC(C)C)c1C,-2,2,0.1,1,1
COc1cccc(CNC(=O)Cn2cc3c(n2)CCCC3)c1,70*,-22,0.074,1.2,0.3
O=C(NCCc1c[nH]c2ccccc12)c1ccc(S(=O)(=O)NCc2ccco2)cc1,84*,84*,-0.8,0.2,0.2
COC(=O)C1=C(C(=O)OC)[C@@H]2N(C)c3ccc(OC)cc3[C@@]23C[C@@H](C(=O)OC)N(C(=O)C2CCC2)C3=N1,·,·,-0.0095,·,·
